# Screening results from PubChem.
# PLK1 PBD inh: blocks phosphopeptide binding to human PLK1 polo-box domain; P53350; Plk1 PBD binding of FITC phosphopeptide, fluorescence polarization; Potency, µM, for inactives: max response, negative = inhibition, usual class: inhibitors; hit rate 2.8% among 360,000; AID 720504; note: series mostly up to about 57 µM; % is set by controls: 0 for no effect and ±100 for the full control effect; nearly all actives have a fitted effect of over 65% in size
# G9a block: blocks human histone lysine methyltransferase G9a | AID 504332 | hit rate 8.8% among 350,000 | G9a H3K9 monomethylation, AlphaScreen, 2 h | Q96KQ7 | Potency, µM (highest dose often 102 µM), for the others: at the top dose activity, negative = inhibition, hits mostly inhibitors; note: % is set by controls: 0 for no effect and ±100 for the full control effect; nearly all actives have a fitted effect of over 75% in size
#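 Enzyme 20 nM + cpd, 15 min RT; add b-H3K9 pep 500 nM / SAM 20 uM; 2 h RT; anti-H3K9me1 Ab 0.5 ug/mL + SA donor / anti-rabbit acceptor beads 20 ug/mL each, 10 min; AlphaScreen read.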
# HP1b binding inh: blocks HP1-beta chromodomain binding to methylated histone tails. P83916. AID 540317. AlphaScreen HP1-beta / biotin-H3K9me3 peptide binding. Potency, µM (highest dose often 114 µM), for the others: at the highest dose activity change, negative = inhibition, hits mostly inhibitors. hit rate 0.56% among 390,000; note: nearly all actives have a fitted effect of over 70% in size
#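 Compound inhibition of the preformed complex between 50 nM HP1-beta and 50 nM biotinylated H3K9me3 peptide was read by AlphaScreen. Buffer was PBS pH 7.4 with 0.01% Tween-20. Incubations ran 30 min at room temperature, with 10 ug/mL donor/acceptor beads.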
# VDR inhibitor: inhibitors of human vitamin D receptor. P11473. VDR-SRC2-3 peptide fluorescence polarization, 2 h. Potency, µM, without a hit: max response, negative = inhibition, most hits filed as inhibitors. hit rate 0.93% among 400,000. AID 504847; note: % is set by controls: 0 for no effect and ±100 for the full control effect
#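 Inhibition of the VDR/SRC2-3 peptide interaction is quantified by fluorescence polarization. Compounds (23 nl, pintool) incubate with the reagents for 2 hours at ambient room temperature.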
# BAZ2B block: blocks human BAZ2B. Q9UIF8. AlphaScreen BAZ2B-H3K14Ac peptide displacement. Potency, µM (doses to about 114 µM), for inactives: at the highest dose activity change, negative = inhibition, most hits filed as inhibitors. hit rate 4.4% among 360,000. AID 504333; note: % is set by controls: 0 for no effect and ±100 for the full control effect; nearly all actives have a fitted effect of over 60% in size
#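 AlphaScreen displacement of biotin-H3(5-23)K14Ac peptide (50 nM final) from BAZ2B (50 nM final) in PBS pH 7.4, 0.01% Tween-20; complex preformed 30 min RT, then compounds (top 110 uM) 30 min RT, beads 20 min dark.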
# JMJD2A Tudor: inhibitors of human JMJD2A Tudor domain. AID 504339. AlphaScreen JMJD2A-Tudor / H3K4me3 peptide binding. O75164. hit rate 4.4% among 390,000. Potency, µM (highest dose often 114 µM), for inactives: at the highest dose activity change, negative = inhibition, usual class: inhibitors; note: % is set by controls: 0 for no effect and ±100 for the full control effect; nearly all actives have a fitted effect of over 50% in size
# * = called active by the depositor; ? = inconclusive; . = not tested or not shown; [ ] = dose if it differs, or a comment. Hits are enriched below; roughly 11% of the tested compounds scored in any of these assays. Calls come from the whole dose curve; as a rule, active = well fitted curve in the direction sought with a large enough effect; inconclusive = small, poorly fitted or top-dose-only effect, or another doubt; inactive = no such curve, though single readings can be large; an effect the other way counts as inactive or inconclusive. Potency is the fitted concentration of half-maximal effect.
SMILES,PLK1 PBD inh,G9a block,HP1b binding inh,VDR inhibitor,BAZ2B block,JMJD2A Tudor
N#Cc1ccccc1S(=O)(=O)N1CCCC(c2nc3c(nnn3Cc3cccc(Cl)c3)c(=O)[nH]2)C1 (configuration not stated),.,2%[59 µM],13%,24%,-1%,-27%
Clc1ccc(C2=Nn3c(nnc3-c3n[nH]c4c3CCC4)SC2)cc1Cl,-4%,11µM*,4%,8%,-3%,?
O=C(c1ccccc1)c1nn(-c2ccccc2)c(=O)cc1C(F)(F)F,-4%,-15%,18%,9%,89µM*,-15%
O=C1Nc2cccnc2Sc2ccccc21,-10%,28µM*,-4%,3%,-3%,-15%
Cc1cc(C)n2[nH]c(=O)cc2n1,4%,.,.,.,.,.
Cc1ccc(C)c(NC(=S)NNC(=O)c2ccco2)c1,19µM*,2%,-10%,-23%,11%,-33%
CCC1CC2(C)NC(=O)c3c(sc4c3CC(C)(C)OC4)N2C1=O (configuration not stated),12µM*,32µM*,?,?,-24%,-32%
C#CCOCCOCCOCCNc1nc(N2CCN(C(=O)C([C@@H](C)O)n3cc([C@@H](N)CCCCN)nn3)CC2)nc(N2CCN(C(=O)[C@H](CCCCN)n3cc([C@@H](N)CC(N)=O)nn3)CC2)n1 (some centres not stated),-7%,.,13%,9%,.,79µM*
COc1ccc(C(C(=O)NC(C)C)N(C(=O)CCC(=O)Nc2nccs2)c2ccccc2F)cc1 (configuration not stated),13µM*,-2%,?,-15%,-8%,?
CCOc1ccc(-c2cc(OC(=O)c3ccc(OC)cc3)c3c(C)oc(C)c3c(=O)c2)cc1,.,?,17%,?,-32%,-30%
CC(C)C[C@H](NC(=O)[C@H](Cc1ccccc1)C[C@@H](O)[C@H](Cc1ccccc1)NC(=O)OC(C)(C)C)C(=O)N[C@@H](Cc1ccccc1)C(N)=O,.,.,.,9%,.,.
CCc1ccc(C2/C=C\CNC(c3ccccc3)C(=O)N2Cc2ccc(C)cc2)cc1 (configuration not stated),.,.,38%,-27%,.,-20%
CC(=O)c1ccc(COC(=O)c2cc3ccccc3oc2=O)cc1,2%,11%,18%,-9%,3%,6%
COc1ccc(NC(=O)N2CCN(C(=O)C(Cc3ccc(F)cc3)NC(C)=O)CC2)cc1 (configuration not stated),-6%,4%,12%,6%,2%,4%
O=C1CCCC(O)=C1Sc1ccccc1C(=O)O,21µM*,25µM*,25µM*,-16%,79µM*,22µM*
CCOC(=O)c1sc(S(C)(=O)=O)c2c1CCc1conc1-2,-10%,56µM*,30%,1%,-21%,-2%
O=C(COC(=O)c1ccccc1)Nc1ccc(Cl)cn1,-16%,-1%,19%,1%,13%,-13%
C=CCNc1nc(C(=O)OCC(=O)c2ccc(Cl)cc2)cs1,-26%,50µM*,-38%,-15%,35µM*,50µM*
Cc1ccc2nc(NC(=S)NC(=O)c3ccc(OC(C)C)cc3)sc2c1,-7%,.,22%,0%,56µM*,-5%
O=C(Nc1cccc(Cl)c1)N(Cc1nc2ccccc2c(=O)[nH]1)Cc1cccs1,3%,23%[59 µM],33%,-15%,-6%,-1%
Cc1ccc(OCCOCCN2CCN(C)CC2)c(C(C)(C)C)c1,-10%,14µM*,?,1%,56µM*,5.6µM*
COC(=O)c1c(-c2cccs2)csc1NC(=O)COc1ccc(C)cc1,.,?,-7%,13%,-13%,-2%
Cc1ccc(CC(=S)N2CCOCC2)cc1,19µM*,8.9µM*,-20%,-30%,5%,-6%
Cc1ccc(C(=O)c2c(NC(=O)c3cccnc3)sc3c2CCCC3)cc1,-4%,?,-31%,-5%,?,56µM*
CCNc1nc(NCC)n2c(SCC(=O)NC34CC5CC(CC(C5)C3)C4)nnc2n1,-8%,4%[59 µM],21%,-10%,-4%,-11%
SMILES,PLK1 PBD inh,G9a block,HP1b binding inh,VDR inhibitor,BAZ2B block,JMJD2A Tudor
CN(C)c1ccc(CN2CCC(C(N)=O)CC2)cc1,-16%,14µM*,-5%,-10%,22µM*,22µM*
COCCn1c(C)cc(C2=NNC(=Nc3ccccc3F)SC2)c1C,-16%,7.9µM*,-24%,-9%,?,89µM*
C/C(=N\NC(N)=O)C1(C)CCCCC1,0%,14%,23%,14%,9%,-2%
O=C(CSc1nnc(COc2ccccc2)o1)N1CCN(c2ccccc2)CC1,-1%,?,20%,9%,11%,-12%
COC(=O)CCCC1=CC2=C(c3ccccc3)C(=O)C(C)(OC(=O)C3CCCC3)C(=O)C2=CN1Cc1ccco1 (configuration not stated),0%,1%[12.7 µM],-6%,-13%,71µM*,?
CCSc1cnc(-c2ccccc2)n1CC,4%,50µM*,9%,5%,?,-31%
O=C(CN1CCCCC1)NCCNc1ccc(C(F)(F)F)cc1[N+](=O)[O-],-8%,?,9%,-11%,-20%,-31%
c1coc(CN(Cc2ccco2)c2ncnc3c2oc2ccccc23)c1,-10%,14µM*,-5%,-10%,?,40µM*
S=c1[nH]nc(COc2ccccc2)n1/N=C/c1cccc(Br)c1,30µM*,8.9µM*,-5%,-11%,-29%,?
O=C(O)C1C2C=CC(C2)C1C(=O)NCc1ccccn1 (configuration not stated),.,42%[59 µM],.,.,?,.
CCCN1CCc2c(sc(NC(=S)NC(=O)c3ccccc3)c2C#N)C1,7.5µM*,10µM*,?,?,?,?
CCOCCCn1c(=S)[nH]c2cc(C(=O)N3CCOCC3)ccc2c1=O,-5%,?,17%,-3%,?,22µM*
COc1ccc(C(c2c(O)ccc3ccccc23)N2CCOCC2)c(OC)c1 (configuration not stated),?,32µM*,-4%,71µM*,-10%,89µM*
Cc1nnc2ccc(-c3cccc(NS(=O)(=O)c4ccccc4[N+](=O)[O-])c3)nn12,-6%,50µM*,28%,10%,-34%,2%
O=C(CSCCO)Nc1cccc2ccccc12,-1%,50µM*,38%,19%,11%,1%
